Shiga inhibitor: inhibitors of Shiga toxin in Vero cells; inhibition, % at 38.7 µM; AID 2315; Vero cells, Shiga toxin protein synthesis inhibition reporter; actives 9.2% (n = 290,000); in the data active = inhibition mostly above about 28%, no sharp cut-off; inactive = mostly below about 43%; note: 0% is about no effect
AmpC inh no detg: blocks E. coli AmpC beta-lactamase in detergent-free assay | actives 0.52% (n = 330,000) | Potency, µM (highest dose often 57.1 µM), for the others: at the highest dose activity change, negative = inhibition, actives largely listed as inhibitors | AmpC nitrocefin hydrolysis, absorbance 480 nm, 0.0001% Triton | P00811;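 note: potency is the fitted concentration of half-maximal effect; plate controls were no compound for no effect and no enzyme for full effect; nearly all actives have a fitted effect of over 20% in size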
Target sequence (P00811 whole entry, looked up): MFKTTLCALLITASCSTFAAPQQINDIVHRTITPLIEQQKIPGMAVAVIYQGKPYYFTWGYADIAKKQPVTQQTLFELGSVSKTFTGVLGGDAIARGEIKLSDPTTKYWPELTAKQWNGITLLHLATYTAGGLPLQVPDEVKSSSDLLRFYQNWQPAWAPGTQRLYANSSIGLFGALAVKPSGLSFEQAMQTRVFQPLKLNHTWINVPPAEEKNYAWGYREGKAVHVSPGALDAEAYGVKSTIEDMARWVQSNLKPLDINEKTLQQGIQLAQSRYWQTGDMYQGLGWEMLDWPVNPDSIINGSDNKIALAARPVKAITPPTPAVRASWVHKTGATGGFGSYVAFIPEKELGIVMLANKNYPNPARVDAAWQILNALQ
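AmpC (5.3 nM in the dispensed reagent) in 20 mM phosphate pH 7.0 with 0.01% (detergent screen) or 0.0001% Triton X-100 was preincubated with compounds for 15 min at room temperature. Nitrocefin was then added from an 800 uM solution, and hydrolysis was followed at 480 nm.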
NS1 function inh: influenza NS1 inhibition. Potency, µM (highest dose often 46.1 µM), for inactives: at the top dose activity, positive = more growth. actives 0.4% (n = 270,000); calls by dose curve; note: potency is the fitted concentration of half-maximal effect; actives are rising curves; nearly all actives have a fitted effect of over 50% in size
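Growth recovery, yeast-based: influenza A NS1 expressed in S. cerevisiae causes slow growth, and suppressors are detected by OD600. The parent strain without NS1 is used as positive control.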
CHX counter: counter-screen hit for Shiga toxin inhibitors, cycloheximide | cell reporter, cycloheximide protein synthesis inhibition counterscreen | max response, % | actives 12% (n = 300,000); in the data active = max response mostly above about 13%, no sharp cut-off; inactive = mostly below about 14%; note: read at 38.3 µM for the half of the compounds with a filed dose; 0% is about no effect
AmpC inh detg: inhibitors of E. coli AmpC beta-lactamase with detergent; AmpC hydrolysis of nitrocefin, absorbance 480 nm, 0.01% Triton; Potency, µM (top dose mostly 114 µM), for inactives: at the top dose activity change, negative = inhibition, most hits filed as inhibitors; actives 0.041% (n = 370,000);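 note: potency is the fitted concentration of half-maximal effect; 0% = no-compound wells and -100% = no-enzyme wells; nearly all actives have a fitted effect of over 25% in size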
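AmpC (5.3 nM in the dispensed reagent) in 20 mM phosphate pH 7.0 with 0.01% (detergent screen) or 0.0001% Triton X-100 was preincubated with compounds for 15 min at room temperature. Nitrocefin was then added from an 800 uM solution, and hydrolysis was followed at 480 nm.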
Active calls of the source: *; ? = inconclusive; · = no result shown; + = active, no number; [ ] = another dose, or the depositor's remark. The entries come from a sample that favours hits as a whole. Unless noted, calls come from the whole dose curve; as a rule, active = well fitted curve in the direction sought with a large enough effect; inconclusive = small, poorly fitted or top-dose-only effect, or another doubt; inactive = no such curve, though single readings can be large; an effect the other way counts as inactive or inconclusive.

SMILES	Shiga inhibitor	AmpC inh no detg	NS1 function inh	CHX counter	AmpC inh detg
O=C(Nc1ccccc1F)c1cccc(C(=O)Nc2ccccc2F)c1	19	-26%	4%	14	-5%
Cc1cccc2nc(COc3ccc(-c4ccccc4)cc3)cn12	85*	40%	-10%	43*	4%
CCn1cc(C2=NC(CC(C)C)CO2)c2ccccc21 (stereo unspecified)	51	37%	-10%	22*	-2%
ON=C1c2ccccc2-c2ccccc21	23*	-27%	-47%	25*	-17%
CCOCCN1CCN(C(=O)CN2CCCC2=O)CC1	-4	-18%	7%	9	-1%
O=[N+]([O-])c1ccc(C(O)C[n+]2ccccc2)cc1 (stereo unspecified)	·	-12%	0%	-1	?
Cc1ccc(Nc2nc(CSc3nnc(-c4ccc(F)cc4)n3C)cs2)cc1	123*	-11%	-18%	32*	-5%
Cc1cccc(NC(=S)NC(=O)c2ccc(-c3ccccc3)cc2)n1	37*	-13%	9%	26*	-2%
CC(=O)CCC(=O)N1CCC(n2nccc2NC(=O)c2ccccc2C)CC1	5	30%	17%	7	-5%
Fc1ccc(/C=N/Nc2nn[nH]n2)cc1	28	-15%	·	-5	-5%
N#Cc1c(NC(=O)CSc2nnnn2C2CCCCC2)sc2c1CCCC2	-15	-5%	-4%	-7	?
O=C(CNC(=O)c1ccccc1F)N/N=C/c1ccc2c(c1)OCO2	55*	-17%	-10%	45*	-2%
O=C(Cn1cnc2c(cnn2-c2ccccc2)c1=O)NC1CCCC1	9	-15%	-9%	8	-9%
O=C(/C=C/c1ccc2c(c1)OCO2)Nc1nc(-c2ccc(F)cc2F)cs1	-18	?	0%	-5	-10%
Cc1ccc(-c2ccc(C(=O)Nc3cccc(F)c3)o2)c2ccccc12	17	?	-49%	19	?
CCCCN1CC(O)=C(c2nc3ccccc3s2)C1=N	44	-22%	-47%	25*	?
Cc1nc2ccc(NC(=O)CCS(=O)(=O)c3ccc(Cl)cc3)cc2s1	-10	-20%	-2%	4	-6%
COCCN(CCOC)c1ncnc2c1cnn2-c1ccccc1	34*	-10%	-5%	15*	6%
O=C(NCC1CCCO1)Nc1cccc(Cl)c1 (stereo unspecified)	27*	-34%	-30%	17*	1%
O=C(/C=C/c1ccc(Cl)cc1Cl)Nc1cccc(S(=O)(=O)NC2=NCCC2)c1	44	-37%	·	14*	-5%
C/C(=N\NC(=O)COc1ccccc1)c1cccs1	70*	-9%	-7%	54*	-2%
Nc1ccc2nc(-c3ccc(Cl)cc3)[nH]c2c1	97*	-6%	-10%	62*	-10%
C/C(=C\C(=O)OCC(=O)NCc1ccccc1)C(=O)OCC(=O)NCc1ccccc1	-9	0%	16%	-1	?
Fc1cccc(NCCc2c[nH]c3ccccc23)n1	40	-25%	-7%	37*	-6%
CC(C)CN(Cc1cc(=O)oc2cc3c(cc12)CCCC3)CC(C)C	-1	-29%	3%	3	8%
SMILES	Shiga inhibitor	AmpC inh no detg	NS1 function inh	CHX counter	AmpC inh detg
COc1ccc(-c2nc(-c3ccccn3)no2)cc1	-19	-9%	-7%	-9	-2%
COc1cccc(C(=O)COc2ccc(NC(=O)c3cccs3)cc2)c1	20	-29%	18%	19*	-9%
CCOCC(=O)Nc1ccc2c(c1)OCCO2	68*	49%	-6%	42*	?
COc1ccc(S(=O)(=O)N2CCCC2CNC(=O)C(=O)NCc2ccccc2Cl)cc1 (stereo unspecified)	·	28µM*	·	·	-18%
COc1ccc(Br)cc1C1C2C=CCCC2(C)C(=O)N1Cc1ccccc1 (stereo unspecified)	3	·	·	10	·
Nc1cc(N)nc(SCc2cc([N+](=O)[O-])cc3c2OCOC3)n1	27	-29%	10%	14	10%
CC(=O)c1cccc(NC(=O)c2sc3nc4n(c(=O)c3c2C)CCCCC4)c1	-4	54%	-3%	16	-4%
N#C/C(=C\c1c(N2CCN(c3ccccc3)CC2)nc2ccccn2c1=O)C(N)=O	50*	1%	1%	28*	-5%
O=C(CCc1ccccc1)NCC1OCCc2ccccc21 (stereo unspecified)	17	-16%	-5%	11	-1%
CCOc1ccccc1NC(=O)CC(O)(C(F)(F)F)C(F)(F)F	-5	6%	-12%	-2	-2%
O=C(Nc1cccc(Br)c1)Nc1nc2c(s1)CCCCCC2	·	·	·	·	17%
COc1cccc(NC(=O)Nc2ccc3c(c2)nc(C)n3C)c1	58*	-18%	2%	26*	2%
C/C(=C\COc1ccc2ccc(=O)oc2c1)CC[C@@H](O)C(C)(C)O	·	-2%	·	·	-4%
COc1ccccc1N(CC(=O)NC1CCCCC1)S(=O)(=O)c1ccccc1	-7	33%	-4%	-4	-6%
O=C(/C=C/Nc1ccc(Cc2ccc(N/C=C/C(=O)C(F)(F)F)cc2)cc1)C(F)(F)F	23	-47%	19%	13	-2%
CC(=O)c1ccc(NC(=O)c2cnsn2)cc1	82*	-18%	-5%	31*	5%
COc1ccc2oc(=O)c(-c3csc(Nc4cccc(O)c4)n3)cc2c1	58*	-43%	10%	48*	-9%
CCCCOc1ccc(CN2CCC(O)CC2)cc1	91*	13%	-19%	37*	-16%
CCN(C(=O)CSc1nnc(-c2cc3occc3n2C)n1-c1ccccc1C)c1ccccc1	·	·	·	·	-10%
O=C(NCC1OCCc2ccccc21)c1ccco1 (stereo unspecified)	34*	-3%	-20%	19*	0%
O=[N+]([O-])C1C(c2ccccc2)=NOC1c1ccccc1O (stereo unspecified)	25*	-24%	-108%	24*	?
O=C(Nc1ccc(NC(=O)C2CCCCC2)cn1)c1ccco1	10	-4%	-16%	39*	?
O=[N+]([O-])c1ccc(CNCc2cc(Cl)ccc2O)cc1	·	3.2µM*	·	·	-4%
CN(CC(=O)N1CCN(c2ccccn2)CC1)S(=O)(=O)c1ccccc1	50*	1%	7%	43*	?
CCCOc1ccccc1NC(=O)CC1Nc2ccccc2NC1=O (stereo unspecified)	9	18µM*	-33%	-3	-9%
CS(=O)(=O)Nc1ccc(C(=O)Nc2ccc3c(c2)OCCO3)cc1	55	-24%	7%	25*	?
COc1ccc(OCC(=O)Nc2cc(-c3nc4ccccc4o3)ccc2Cl)cc1	·	·	·	·	-1%
Cc1ccc(NC(=O)CCNC(=O)c2ccc(Cl)cc2)nc1	74*	-12%	-6%	41*	-4%

Screening data (PubChem)
